According to PubChem BioAssay AID1016 (Sanford-Burnham Center for Chemical Genomics, 2008):
The campaign covered roughly 200,000 compounds. About 330 (0.17%) were called active. The sample holds actives, similar compounds and a random draw of the others, so the mix is not that of the screen.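 The calls were made as follows: active = activation factor of 2 or more at 20 µM, a signal rise over negative controls twice the positive control's; inactive = the rest.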 Where a SMILES comes first, the peptide text is derived from it. [ ]: non-standard residue; d: D form. ξ: configuration not given here. ξM = CSCCC(N)C(=O)O

The compounds below were run on alkaline phosphatase, intestinal [Bos taurus] (assay: IAP enzyme activity enhancers – biochemical, bovine IAP, CDP-star luminescence, primary screen (AID 1016)). Conditions: purified bovine IAP, 30 min, at 20 µM, active compounds read high, fold of DMSO-control signal, blank-subtracted.
For CC1Cc2nc(SCC(=O)Nc3ccccc3F)n(C)c(=O)c2S1 (configuration not stated), the activation factor was 1.1 (inactive). With Cc1ccnc(NC(=O)Cn2ccc([N+](=O)[O-])n2)c1 the activation factor was 1 (inactive). For CCS(=O)(=O)N1Cc2ccccc2CC1C(=O)Nc1nc2ccc(F)cc2s1 (configuration not stated), the activation factor was 1 (inactive). With C=CCc1cccc2cc(C(=O)NC3CCCC3)c(=O)oc12 the activation factor was 0.9 (inactive). Cc1cccc(-n2cnc(C(=O)NNC(=S)Nc3ccccc3)c2)n1 was tested, and the activation factor was 1.6 (inactive). In the case of COc1cc(OC)c(-n2cc(-c3ccc(Cl)cc3)[nH]c2=O)cc1Cl, the activation factor is reported as 1 (inactive). With COC(=O)C1=NN(c2ccccc2)C2C(=O)N(c3ccccc3OC)C(=O)C12 (configuration not stated) the activation factor was 0.9 (inactive). With Cc1ccc(C(=O)NC(=S)NCc2cccnc2)cc1 the activation factor was 1 (inactive). For COc1cccc(C(=O)Nc2cc3c(cc2Br)OCCCO3)c1, the activation factor was 1.1 (inactive). With COc1ccc(C(CC(=O)c2ccccc2)S(=O)(=O)c2ccccc2)cc1 (configuration not stated) the activation factor was 1 (inactive). With Cc1ccccc1C(OCCN(C)C)C1CCCCC1 (configuration not stated) the activation factor was 1.1 (inactive). With Cc1nc2sc(C(c3ccco3)N3CCOCC3)c(O)n2n1 (configuration not stated) the activation factor was 0.9 (inactive). With COc1ccc(CC(=O)Nc2ccc3c(c2)CCC3)cc1S(=O)(=O)N1CCOCC1 the activation factor was 1 (inactive). In the case of OCCCN1c2ccccc2Nc2nnc(-c3ccccc3)cc21, the activation factor is reported as 9 (active). For CC1Cc2ccccc2N1C(=O)CSc1nnc(C2CC2)n1C (configuration not stated), the activation factor was 1 (inactive). With NS(=O)(=O)c1ccc(NC(=O)COC(=O)C2(c3ccc(F)cc3)CCCC2)cc1 the activation factor was 2.7 (active). In the case of CCN(CC)CCCSc1nc2ccccc2s1, the activation factor is reported as 1.1 (inactive). For CCc1cc(-c2n[nH]c(=S)n2CC(C)C)cs1, the activation factor was 1 (inactive). In the case of CC(C)NC(=S)N1CCN(C(c2ccccc2)c2ccccc2)CC1, the activation factor is reported as 0.9 (inactive). For CC(=O)c1sc(N/N=C/c2ccc(C(C)C)cc2)nc1C, the activation factor was 0.9 (inactive). In the case of O=C(O)CSCC(=O)Nc1cccc(C(F)(F)F)c1, the activation factor is reported as 0.9 (inactive). With O=C(N/N=C/c1cccc([N+](=O)[O-])c1)C1CC(=O)N(c2ccc(Br)cc2)C1 (configuration not stated) the activation factor was 0.7 (inactive). CC1CN(C(=O)c2ccccc2NS(=O)(=O)c2cccc([N+](=O)[O-])c2)CC(C)O1 (configuration not stated) was tested, and the activation factor was 0.9 (inactive). In the case of O=[N+]([O-])c1cc(S(=O)(=O)N2CCCC2)ccc1NN=C1CCCC1, the activation factor is reported as 0.9 (inactive). In the case of Oc1c(C(c2ccccn2)N2CCOCC2)ccc2cccnc12 (configuration not stated), the activation factor is reported as 2 (active). With COc1ccc(N2CCN(C(=O)COc3ccc4c(C)cc(=O)oc4c3)CC2)cc1 the activation factor was 1.1 (inactive). With NNC(=O)C1CC(O)CN1S(=O)(=O)c1ccc(Cl)cc1 (configuration not stated) the activation factor was 1.1 (inactive). In the case of COc1ccc(F)c(-c2nc(CN3CCC(c4ccccc4)CC3)c(C)o2)c1, the activation factor is reported as 1.1 (inactive). For Cc1cccc(CC(=O)N2CCN=C2SCc2ccc([N+](=O)[O-])cc2)c1, the activation factor was 0.8 (inactive). With CCc1nnc(NC(=O)C2CC(=O)N(c3ccc4c(c3)OCCO4)C2)s1 (configuration not stated) the activation factor was 0.4 (inactive). With COc1ccc(C2SCCN2S(=O)(=O)c2ccccc2)cc1OC (configuration not stated) the activation factor was 1 (inactive). For Cc1ccc(S(=O)(=O)N2CCN(CC(=O)N/N=C/c3cc([N+](=O)[O-])ccc3Cl)CC2)cc1, the activation factor was 0.5 (inactive). NC(=O)C1CCN(C(=O)COc2cccc3cccnc23)CC1 was tested, and the activation factor was 1 (inactive). In the case of COC(=O)CNC(=O)C(CCSC)NC(C)=O (configuration not stated) (Ac-[ξM]-Gly-OMe), the activation factor is reported as 1 (inactive). In the case of Cc1[nH]c2c(C(=O)N3CCCC(CCC(=O)NCc4ccccc4F)C3)cccc2c1C (configuration not stated), the activation factor is reported as 1.3 (inactive). For COc1ccc(S(=O)(=O)N(C)CC(=O)N2CCCC2)cc1Cl, the activation factor was 1 (inactive). With COc1ccc(OC)c(NC(=S)N2CCc3ccccc3C2)c1 the activation factor was 1 (inactive). In the case of CN(c1ccc(OCC(=O)OCC(=O)Nc2cccc([N+](=O)[O-])c2)cc1)S(=O)(=O)c1ccc(F)cc1, the activation factor is reported as 0.8 (inactive). CC(C)CC(CO)N1CCN(C(=O)c2ccc(Cl)cc2Cl)CCC1=O (configuration not stated) was tested, and the activation factor was 1.2 (inactive). Cc1ccc(OCCCC(=O)NC(C)c2ccccc2)c(C)c1 (configuration not stated) was tested, and the activation factor was 1 (inactive). NC(=O)COC(=O)c1cc(S(=O)(=O)N2CCN(c3ccccc3)CC2)ccc1Cl was tested, and the activation factor was 1.1 (inactive). CCS(=O)(=O)c1ccc(O)c(NC(=O)COc2ccc(Cl)cc2)c1 was tested, and the activation factor was 1 (inactive). With S=C(NCc1cccnc1)Nc1ccc(Cl)cc1Cl the activation factor was 0.9 (inactive). O=C(COC(=O)c1cccc(Br)c1)Nc1cccc2c1C(=O)c1ccccc1C2=O was tested, and the activation factor was 0.8 (inactive). For CC1CCC(C(C)C)C(=O)/C1=C\c1ccc(NC(=O)CCC(=O)O)cc1 (configuration not stated), the activation factor was 0.9 (inactive). CCOC(=O)CN1CCC(c2ccccc2)CC1 was tested, and the activation factor was 1 (inactive). In the case of C/C(Cc1ccccc1)=N\NC(=O)CNC(=O)c1cccc(Br)c1, the activation factor is reported as 0.9 (inactive). COc1ccc(CCNc2cc(C)nc3c(-c4ccc(Cl)cc4)c(C)nn23)cc1OC was tested, and the activation factor was 0.9 (inactive). With C[C@@H](O)c1nc2ccccc2n1N the activation factor was 0.9 (inactive). For COc1ccc(CCNC(=O)CSc2nc(-c3ccc(OC)c(OC)c3)ccc2C#N)cc1, the activation factor was 2.1 (active). For CN(C)S(=O)(=O)c1cccc(NC(=O)COC(=O)C2(c3ccccc3F)CCCC2)c1, the activation factor was 1.1 (inactive). In the case of CC(C)C1Nc2c(C(=O)O)cccc2C(Nc2ccccc2C(=O)O)C1(C)C (configuration not stated), the activation factor is reported as 1.1 (inactive). For O=C(Nc1nnc(C2COc3ccccc3O2)o1)c1ccc(F)cc1 (configuration not stated), the activation factor was 1 (inactive). With Cc1ccc(S(=O)(=O)Nc2nc(N)n(-c3ccccc3)n2)cc1 the activation factor was 1.2 (inactive). In the case of CC1=CC=CC2=N/C(=N\S(=O)(=O)c3ccc(F)cc3F)c3ccccc3CN12, the activation factor is reported as 0.9 (inactive). In the case of O=C(COc1ccc(-c2ccccc2)cc1)NN=C1CCCC1, the activation factor is reported as 1 (inactive). With O=C(C(=O)N1CCc2ccccc2C1)c1c[nH]c2ccccc12 the activation factor was 0.9 (inactive). In the case of CCOC(=O)c1c(NC(=O)Cn2nc(C(F)(F)F)cc2C)sc2c1CCC2, the activation factor is reported as 1 (inactive). Cc1ccc(S(=O)(=O)C2C(=O)NC3(C)CC2c2ccccc2O3)cc1 (configuration not stated) was tested, and the activation factor was 0.9 (inactive). For CCn1c(SCC(=O)Nc2ccccc2F)nc2c(c1=O)SC(C)C2 (configuration not stated), the activation factor was 2 (active). With CCOC(=O)Cn1c(-c2cccnc2Cl)nc2ccccc21 the activation factor was 1 (inactive). With COc1cccc(NC(=S)C(C#N)=C2N(C)c3ccccc3N2C)c1 the activation factor was 1.1 (inactive). In the case of Cc1ccc([N+](=O)[O-])c(OCCCNCC(C)O)c1 (configuration not stated), the activation factor is reported as 1 (inactive). With COc1ccc(C(=O)Nc2ccc(NC(=O)C(C)C)nc2)cc1 the activation factor was 0.9 (inactive). With CC(C)C[C@H](NC(=O)Nc1cccc(C(F)(F)F)c1)C(=O)O the activation factor was 4.4 (active). With CCOC(=O)c1nn(-c2ccccc2F)c2nc(Nc3ccccc3)cc(=O)n12 the activation factor was 1 (inactive). In the case of Cc1ccccc1OCC(=O)Nc1nc(C)c(C(=O)N(C)C)s1, the activation factor is reported as 1 (inactive). With Cc1ccc(Oc2cc(NC(=O)CCCn3nc(C)c([N+](=O)[O-])c3C)cc([N+](=O)[O-])c2)cc1 the activation factor was 0.9 (inactive). COc1ccc(CCNC(=O)CSc2nnc3ccc(-c4ccncc4)nn23)cc1 was tested, and the activation factor was 1.1 (inactive). In the case of CCOC(=O)C1(Cc2cccc(OC)c2)CCN(C(C)COC)CC1 (configuration not stated), the activation factor is reported as 1 (inactive). COc1ccc(-n2c(C)cc(C(=O)CN3C(=O)NC4(CCc5ccccc54)C3=O)c2C)cc1 (configuration not stated) was tested, and the activation factor was 1 (inactive). For CC(NC(=O)c1ccc(N2CCNCC2)c([N+](=O)[O-])c1)C12CC3CC(CC(C3)C1)C2 (configuration not stated), the activation factor was 1.1 (inactive). With CCCn1c(C(Cc2ccccc2)NC(=O)COC)nc2ccccc21 (configuration not stated) the activation factor was 0.9 (inactive). C=C(C)c1cccc(C(C)(C)NC(=O)NCCN(CC)CC)c1 was tested, and the activation factor was 1.2 (inactive). For Cc1ccc(NC(=O)NC2CCCCC2)cc1S(=O)(=O)N1CCOCC1, the activation factor was 1.2 (inactive). Cc1cc2oc(=O)cc(CN3CCN(S(=O)(=O)c4cccs4)CC3)c2cc1C(C)C was tested, and the activation factor was 0.9 (inactive). In the case of N#Cc1c(-c2ccc(Cl)cc2)c2c([nH]c1=S)CCCC2, the activation factor is reported as 0.8 (inactive). With Cc1ccc(Sc2ccncc2S(N)(=O)=O)cc1 the activation factor was 0.5 (inactive). With Clc1cccc(CN2COc3c(cc(Cl)c4cccnc34)C2)c1 the activation factor was 0.8 (inactive). CCCn1c(C(O)c2cc(OC)ccc2OC)nc2ccccc21 (configuration not stated) was tested, and the activation factor was 73.3 (active). For O=C(NCc1ccccc1Cl)C1CCN(S(=O)(=O)N2CCOCC2)CC1, the activation factor was 1 (inactive). For CC(=O)Cn1ncc(N2CCOCC2)c(Br)c1=O, the activation factor was 1.1 (inactive). With COCCNc1cc(NCCOC)c([N+](=O)[O-])cc1[N+](=O)[O-] the activation factor was 1.3 (inactive). COc1ccccc1Nc1nc(N)nc(CN(C)C2CCCCC2)n1 was tested, and the activation factor was 0.9 (inactive). For O=C(CN1C(=O)/C(=C/c2ccccc2F)Sc2ccccc21)NCc1cccnc1, the activation factor was 1.1 (inactive). With CCOC(=O)COc1cc(O)c2c(=O)cc(-c3ccccc3)oc2c1 the activation factor was 1.1 (inactive). For COc1cc2c(cc1NC(=O)CN1CCN(S(=O)(=O)c3ccc(F)cc3)CC1)oc1ccccc12, the activation factor was 2 (active).
